Assay results reported in PubChem BioAssay (EPA / NIEHS).
The source made the active and inactive calls. The calls were made as follows: active = hit-call score of the fitted dose curve at least 0.9, where 1 is the maximum; inactive = score below 0.9.

Key:
Conditions in all cases: mRNA level, 48 h; actives raise or lower the signal
[1] = read-out: Cytochrome P450 7A1 (Homo sapiens) (UniProt P22680); test: LTEA_HepaRG_CYP7A1: Life Technologies and Expression Analysis (LTEA) Assay for Cytochrome P450 7A1 (CYP7A1) using HepaRG (AID 2283496)
In short: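 Using 0.5% DMSO as vehicle and baseline, chemicals were tested in duplicate over an 8-point range from 100 uM on HepaRG cells for 48 h; qRT-PCR signals were normalised to ACTB, GAPDH and POLR2A.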

[2] = read-out: Glutathione S-Transferase (GSTA2), GSTA2 (gene 2939); test: LTEA_HepaRG_GSTA2: Life Technologies and Expression Analysis (LTEA) Assay for Glutathione S-Transferase (GSTA2) using HepaRG (AID 2283497)
In short: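 Oxidative-stress marker GSTA2 is quantified by TaqMan qRT-PCR in HepaRG cultures treated 48 h across an eight-point range to 100 uM. Expression is normalized to endogenous controls and compared with 0.5% DMSO vehicle.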

[3] = read-out: Glutamate-cysteine ligase catalytic (GCLC), GCLC (gene 2729); test: LTEA_HepaRG_GCLC: Life Technologies and Expression Analysis (LTEA) Assay for Glutamate-cysteine ligase catalytic (GCLC) using HepaRG (AID 2283498)
In short: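 Oxidative-stress marker GCLC is measured as mRNA change in human HepaRG liver cells after 48 h chemical treatment in 0.5% DMSO, eight concentrations from 100 uM. Activity is fitted bidirectionally against vehicle.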

[4] = read-out: Glutamate-cysteine ligase regulatory (GCLM), GCLM (gene 2730); test: LTEA_HepaRG_GCLM: Life Technologies and Expression Analysis (LTEA) Assay for Glutamate-cysteine ligase regulatory (GCLM) using HepaRG (AID 2283500)
In short: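 HepaRG, 48 h dosing, 100 uM top, half-log x8, 0.5% DMSO vehicle. Readout: GCLM mRNA by TaqMan qRT-PCR, housekeeping-normalized (ACTB/GAPDH/POLR2A). Curves fit bidirectionally vs DMSO baseline.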

[5] = read-out: Glutathione S-transferase M3 (GSTM3), GSTM3 (gene 2947); test: LTEA_HepaRG_GSTM3: Life Technologies and Expression Analysis (LTEA) Assay for Glutathione S-transferase M3 (GSTM3) using HepaRG (AID 2283501)
In short: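 HepaRG, plated 48 h, then serum-free induction medium; test chemical 48 h, duplicate; 100 uM top, half-log x8, 0.5% DMSO. Read-out: GSTM3 mRNA (TaqMan qRT-PCR, Fluidigm array). Bidirectional fit vs DMSO.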

[6] = read-out: Heat shock 70 kDa protein 1 (HSPA1A), gene 3303; test: LTEA_HepaRG_HSPA1A: Life Technologies and Expression Analysis (LTEA) Assay for Heat shock 70 kDa protein 1 (HSPA1A) using HepaRG (AID 2283502)
In short: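 HepaRG, 48 h exposure, 8-pt half-log CRC from 100 uM in 0.5% DMSO, duplicates. Readout: TaqMan qRT-PCR of HSPA1A mRNA, housekeeping-normalized (ACTB/GAPDH/POLR2A). Bidirectional fit vs 0.5% DMSO baseline.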

[7] = read-out: 3-Hydroxy-3-Methylglutaryl-CoA Synthase 2 (HMGCS2), HMGCS2 (gene 3158); test: LTEA_HepaRG_HMGCS2: Life Technologies and Expression Analysis (LTEA) Assay for 3-Hydroxy-3-Methylglutaryl-CoA Synthase 2 (HMGCS2) using HepaRG (AID 2283504)
In short: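 HepaRG, plated 48 h then switched to serum-free induction media; cmpd 8-pt, max 100 uM, 1/2-log, 0.5% DMSO, n=2, 48 h. HMGCS2 mRNA by Fluidigm TaqMan qRT-PCR, ACTB/GAPDH/POLR2A norm; bidirectional fit vs DMSO.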

[8] = read-out: HGF (gene 3082); test: LTEA_HepaRG_HGF: Life Technologies and Expression Analysis (LTEA) Assay for Hepatocyte Growth Facto (HGF) using HepaRG (AID 2283505)
In short: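 Read-out is HGF transcript level by qRT-PCR, normalized to three housekeeping genes, fitted bidirectionally against 0.5% DMSO vehicle. Human HepaRG cells received test chemicals for 48 h at up to 100 uM.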

[9] = read-out: Hypoxia-inducible factor 1-alpha (Homo sapiens) (UniProt Q16665); test: LTEA_HepaRG_HIF1A: Life Technologies and Expression Analysis (LTEA) Assay for Hypoxia-inducible factor 1 (HIF1A) Trancription factor using HepaRG (AID 2283503)
In short: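 Gain- or loss-of-signal HIF1A mRNA changes are fitted against a DMSO baseline. HepaRG cultures receive eight concentrations, highest 100 uM, for 48 h in serum-free induction medium with 0.5% DMSO.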

[10] = read-out: growth arrest and DNA damage 45 (GADD45G), GADD45G (gene 10912); test: LTEA_HepaRG_GADD45G: Life Technologies and Expression Analysis (LTEA) Assay for growth arrest and DNA damage 45 (GADD45G) using HepaRG (AID 2283499)
In short: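 Gain or loss of GADD45G mRNA, quantified by TaqMan qRT-PCR against three housekeeping genes, is fitted in both directions relative to 0.5% DMSO. Human HepaRG cultures receive test chemical for 48 h at up to 100 uM.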

Measured: AC50

Sequence of Hypoxia-inducible factor 1-alpha (Homo sapiens) (Q16665 whole entry, looked up): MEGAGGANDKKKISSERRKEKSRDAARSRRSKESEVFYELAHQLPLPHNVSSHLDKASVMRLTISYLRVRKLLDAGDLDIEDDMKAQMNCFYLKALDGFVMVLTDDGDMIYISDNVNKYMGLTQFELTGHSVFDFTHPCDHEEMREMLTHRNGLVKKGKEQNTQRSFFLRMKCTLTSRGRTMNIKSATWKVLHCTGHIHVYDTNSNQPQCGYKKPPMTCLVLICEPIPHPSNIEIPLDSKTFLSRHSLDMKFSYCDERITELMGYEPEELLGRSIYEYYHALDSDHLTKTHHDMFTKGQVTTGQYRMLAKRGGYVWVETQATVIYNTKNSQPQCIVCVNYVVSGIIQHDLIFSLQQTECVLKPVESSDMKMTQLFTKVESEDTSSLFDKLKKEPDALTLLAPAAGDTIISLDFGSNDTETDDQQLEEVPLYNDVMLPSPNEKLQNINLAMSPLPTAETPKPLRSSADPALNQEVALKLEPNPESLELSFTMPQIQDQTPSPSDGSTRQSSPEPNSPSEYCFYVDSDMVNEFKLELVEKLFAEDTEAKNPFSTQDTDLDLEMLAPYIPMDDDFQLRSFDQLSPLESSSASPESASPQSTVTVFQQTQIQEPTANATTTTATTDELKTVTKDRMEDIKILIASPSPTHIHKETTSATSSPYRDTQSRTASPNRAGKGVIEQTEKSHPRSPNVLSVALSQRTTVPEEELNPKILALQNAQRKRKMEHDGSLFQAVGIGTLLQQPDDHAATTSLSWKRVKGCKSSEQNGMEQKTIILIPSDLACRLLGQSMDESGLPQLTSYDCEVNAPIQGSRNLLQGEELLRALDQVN

CS(=O)(=O)c1cc(C(F)(F)F)ccc1C(=O)c1cnoc1C1CC1
not listed: [9] | [10]
inactive: all other assays above

CC1(C)CCC(=Cc2ccc(Cl)cc2)C1(O)Cn1cncn1 (centres undefined)
active: [1] 4.96 µM
not listed: [10]
inactive: all other assays above

CC(C)N1C(=O)N(c2ccccc2)CSC1=NC(C)(C)C
inactive: [5] | [6] | [8]
active: [1] 70.4 µM | [2] 82.3 µM | [3] 81.8 µM | [4] 74.7 µM | [7] 75.5 µM

CCN(CC)c1nc(C)cc(OP(=S)(OC)OC)n1
not listed: [9] | [10]
inactive: all other assays above

O=c1n(Cl)c(=O)n(Cl)c(=O)n1Cl
not listed: [9] | [10]
inactive: all other assays above

COc1cc(Cl)c(OC)cc1Cl
not listed: [9] | [10]
inactive: all other assays above

CCSC(=O)N1CCCCCC1
not listed: [9] | [10]
inactive: all other assays above

Clc1cccc(C(Cl)(Cl)Cl)n1
not listed: [9] | [10]
inactive: all other assays above

CC(C)NC(=O)N1CC(=O)N(c2cc(Cl)cc(Cl)c2)C1=O
inactive: [3] | [5] | [6] | [8]
active: [1] 13.1 µM | [2] 25 µM | [4] 27.8 µM | [7] 13.2 µM

N#CN=C1SCCN1Cc1ccc(Cl)nc1
not listed: [9] | [10]
inactive: all other assays above

CCOc1nc(F)cc2nc(S(=O)(=O)Nc3c(Cl)cccc3Cl)nn12
active: [1] 36.7 µM
not listed: [10]
inactive: all other assays above

CCCC(=NOCC)C1=C(O)CC(CC(C)SCC)CC1=O (centres undefined)
not listed: [9] | [10]
inactive: all other assays above

CC(C)(C)C(=O)C(Oc1ccc(Cl)cc1)n1cncn1 (centres undefined)
not listed: [2] | [9]
inactive: all other assays above

N#Cc1c[nH]cc1-c1cccc2c1OC(F)(F)O2
active: [1] 69.9 µM | [2] 85.6 µM | [4] 93.2 µM | [5] 50 µM | [7] 79.3 µM
inactive: [3] | [6] | [8]

COc1cc(OC)nc(NC(=O)NS(=O)(=O)c2ncccc2OCC(F)(F)F)n1
active: [6] 0.237 µM
not listed: [9] | [10]
inactive: all other assays above

OC(c1ccc(Cl)cc1)(c1ccc(Cl)cc1)C(Cl)(Cl)Cl
inactive: [3] | [4] | [8]
active: [1] 75.9 µM | [2] 77.3 µM | [5] 81.2 µM | [6] 89.3 µM | [7] 80.1 µM

CC1(C)C(C=C(Cl)Cl)C1C(=O)OC(C#N)c1cccc(Oc2ccccc2)c1 (centres undefined)
active: [1] 13.9 µM
not listed: [9] | [10]
inactive: all other assays above

CC(C)Oc1cccc(NC(=O)c2ccccc2C(F)(F)F)c1
active: [2] 50 µM
not listed: [9] | [10]
inactive: all other assays above

CCOc1cc(C(C)(C)C)ccc1C1COC(c2c(F)cccc2F)=N1 (centres undefined)
active: [1] 26.9 µM | [7] 46.9 µM
not listed: [9] | [10]
inactive: all other assays above
